Screening data from PubChem BioAssay.
FXN GAA850 act: activators of GAA850 frataxin (FXN) promoter; HEK293 lucGAA850 FXN promoter luciferase reporter, 24 h; percent of 10 µM SAHA response; activation, % at 6 µM; 0.56% of 360,000 active; AID 540364;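 active = activation above the average of all compounds screened plus 3 SD, cutoff fixed separately per campaign, cut at about 7.5% in these data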;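 also: 0% = DMSO wells and 100% = 10 µM SAHA wells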
F508del corr: CFTR F508del correction in bronchial cells; AID 720511; 0.36% of 350,000 active; activity (quench increase), % at 7.58 µM; CFBE cells, YFP halide quenching; stimulated with forskolin plus potentiator P3; % fluorescence drop versus neutral controls;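 active = mean added fluorescence quench of at least 8% versus neutral control, with both replicates also reaching 8%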;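 also: cells transiently co-express mutant CFTR-F508del with the halide-sensitive YFP; corrector assay measuring rescue of mutant channel to the surface after 24 h compound exposure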
EWS-Fli block: inhibitors of EWS/Fli oncoprotein transcriptional activity | A673 NR0B1-luciferase reporter, viability-normalised | inhibition, % at 12.6 µM | 0.67% of 350,000 active | AID 651661;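 active = mean inhibition of at least 50% after viability correction, with every replicate also passing that limit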;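 also: firefly luciferase signal divided by Alamar Blue viability fluorescence both relative to DMSO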
PAX8 inh HTS: PAX8 transcriptional activity inhibition; RMG-I TPO-luciferase reporter, SteadyGlo, 24 h; inhibition, % at 12.6 µM; 1.2% of 360,000 active; AID 652154;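 active = mean replicate inhibition at least 60% with every replicate also reaching 60%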;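 also: luciferase light reporting Pax8 driven TPO promoter activity; plate controls were median of neutral control wells for no effect and mitoxantrone controls for full effect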
HIV Env fusion: inhibitors of HIV Env-mediated cell fusion. 1.1% of 360,000 active. inhibition, % at 12.3 µM. HeLa-JRFL Env/CEM21 cell fusion, luciferase;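 active = mean replicate inhibition score of at least 50 and every replicate individually at or above 50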;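 also: 0% = plate neutral controls and 100% = maraviroc near 300 nM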
An asterisk follows results filed as active; [ ] = remark or other dose. The list is not random: actives were taken first. Their share in the collection is about 2.5%.

Results for CCCNC(=O)COc1nc2ccccc2nc1N1CCOCC1 ?
FXN GAA850 act: 0.1; F508del corr: 0.2; EWS-Fli block: 12.7; PAX8 inh HTS: 103.2*

What do the screens show for `CCN1C(=O)[C@H]2[C@@H](c3ccc(C)cc3)N3C(=O)N(c4ccc(C(F)(F)F)cc4)C(=O)[C@@]3(CC(C)C)[C@H]2C1=O`?
FXN GAA850 act: 6.0; F508del corr: -4.0; EWS-Fli block: -5.6; PAX8 inh HTS: 11.9; HIV Env fusion: 114.9*

How did C=CCN1C(=O)[C@]2(O[C@H](CCn3cc([C@H](O)c4ccccc4)nn3)[C@@H]([Si](C)(C)c3ccc(OC)cc3)[C@@H]2C)c2cc(N3CCOC3=O)ccc21 do in these assays?
F508del corr: 3.8; EWS-Fli block: 15.7; PAX8 inh HTS: 0.8; HIV Env fusion: -3.2[16.7 µM]

Results for CN(C)c1ccc(NC(=O)CSc2nc3ccccc3c(=O)n2C2CCCCC2)cc1 ?
FXN GAA850 act: -2.6; PAX8 inh HTS: 21.4; HIV Env fusion: -29.6

What do the screens show for `Cc1ccc2[nH]c3c(c2c1)CN(C(=O)CN1c2ccc(F)cc2CCC1C)CC3` (stereo not drawn)?
FXN GAA850 act: -4.2; HIV Env fusion: 59.7*

How did CCC(C)Nc1nc(N)c([N+](=O)[O-])c(N2CCCCCC2)n1 (stereo not drawn) do in these assays?
FXN GAA850 act: 2.0; F508del corr: -0.4; EWS-Fli block: 14.0; PAX8 inh HTS: 77.5*; HIV Env fusion: 20.0

What do the screens show for `CCc1ccccc1Nc1nc(N)nc(COC(=O)c2cccn2C)n1`?
FXN GAA850 act: -5.5; HIV Env fusion: -33.1

How did CC=Cc1ccc2n(c1=O)C[C@H]1[C@H](CO)[C@@H](C(=O)NCc3ccc(F)cc3)[C@@H]2N1S(C)(=O)=O (mixture of isomers) do in these assays?
F508del corr: 0.8; EWS-Fli block: -4.1

How did C=C1CCC(O)C2(C)CCC3C(C)C(=O)OC3C12O (stereo not drawn) do in these assays?
FXN GAA850 act: -0.2; F508del corr: -0.3; EWS-Fli block: 3.7; PAX8 inh HTS: -0.4; HIV Env fusion: -0.3

What do the screens show for `COc1ccc(NC(=O)N[C@H]2CC[C@H](CCNC(=O)CCN3CCCCC3)O[C@H]2CO)cc1`?
F508del corr: -2.1; EWS-Fli block: 3.3; PAX8 inh HTS: -13.6; HIV Env fusion: -9.9[16.7 µM]

How did COC(=O)c1cc2c(c3c4cc(OC)ccc4n(S(=O)(=O)c4ccccc4)c13)C(=O)N(Cc1ccc(C(F)(F)F)cc1)C2 do in these assays?
F508del corr: -1.0; EWS-Fli block: 17.7; PAX8 inh HTS: -1.5; HIV Env fusion: 95.7*

What do the screens show for `C[C@H]1CCCCO[C@@H](CN(C)S(=O)(=O)c2ccc(Cl)cc2)[C@@H](C)CN([C@@H](C)CO)C(=O)c2cc(N(C)C)ccc2O1`?
F508del corr: 0.9; EWS-Fli block: 3.1; PAX8 inh HTS: 69.9*; HIV Env fusion: 20.5[16.7 µM]

Results for C/C=C/c1cnc2c(c1)C(=O)N([C@@H](C)CO)C[C@@H](C)[C@@H](CN(C)S(=O)(=O)c1ccccc1)O2 ?
F508del corr: 0.7; EWS-Fli block: -1.9; HIV Env fusion: -2.4[16.7 µM]

Results for COc1cc2nc(N3CCN(c4cc(C)ccc4C)CC3)nc(N)c2cc1OC ?
FXN GAA850 act: -0.9; F508del corr: -2.1; EWS-Fli block: 59.5*; PAX8 inh HTS: 30.9; HIV Env fusion: -4.3

Results for C[C@H](CO)N1C[C@H](C)[C@H](CN(C)S(=O)(=O)c2ccc(Cl)cc2)Oc2ccc(NC(=O)C3CCCCC3)cc2CC1=O ?
F508del corr: 1.9; EWS-Fli block: 3.3; HIV Env fusion: 63.2*[16.7 µM]

What do the screens show for `COc1cccc(-c2ccc([C@H]3[C@@H](CO)N4CCCCN(CC5CC5)C[C@@H]34)cc2)c1`?
F508del corr: 3.3; EWS-Fli block: 9.7; PAX8 inh HTS: -10.2

How did C[C@@H]1CN([C@@H](C)CO)S(=O)(=O)c2ccc(C#Cc3ccc(F)cc3)cc2O[C@@H]1CN(C)S(=O)(=O)c1ccc(F)cc1 do in these assays?
F508del corr: 1.5; EWS-Fli block: 18.1; HIV Env fusion: 29.8[16.7 µM]

What do the screens show for `COc1ccc(-c2nc(Cn3c(SCc4ccc(C)cc4)nc4ccncc43)c(C)o2)cc1OC`?
FXN GAA850 act: 3.3; F508del corr: -1.5; EWS-Fli block: -51.9; PAX8 inh HTS: -77.8; HIV Env fusion: 25.6

What do the screens show for `COc1ccc(NS(=O)(=O)c2ccc(N3CCOCC3)c(NC(=O)C(C)C)c2)cc1`?
FXN GAA850 act: -0.7; F508del corr: 2.4; EWS-Fli block: -0.1; PAX8 inh HTS: 8.1; HIV Env fusion: 8.5
